Reference: PubChem BioAssay AID977607 (Broad Institute, 2014)
Among all 1,500 compounds or so, about 460 (31%) were called active. Inconclusive results (about 1%) are left out.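 How the source made its calls: active means curve reaches 40% activation over neutral controls at an AC40 no higher than the top valid tested concentration; inconclusive means no clear call, values can overlap the other calls; inactive means signal moving opposite to the expected increase, and the rest.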 Only a sample is shown. Entries with a potency or affinity are not part of this list.

Assay: activators of glucose-dependent insulin secretion, dose response, cell-based, INS-1E, Gaussia luciferase, luminescence, cherry-pick, set 2 (AID 977607);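 further: 0% = median of the plate neutral control wells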
Details: INS-1E GLuc insulin secretion reporter, 2-3 h, stronger effect = higher value; at 35 µM, 100% = signal doubled over neutral wells unless noted

Max activation, inactive:
O=C(COC(=O)c1cccnc1Cl)Nc1cc(S(=O)(=O)N2CCCCCC2)ccc1Cl -32.2%
CCOc1ncccc1C(=O)NC(C)CCc1ccccc1 (configuration not stated) 29.7%
COc1cc(OC)c(OC)cc1CCC(C)NC(=O)Cc1ccccc1 (configuration not stated) 27.7% [at 0.005 µM, 100% = signal doubled over neutral wells]
C[C@H]1CN=C(N(C)C)N1CC1CCCC1 -12% [at 0.015 µM, 100% = signal doubled over neutral wells]
Cc1ccc(C(=O)N2CCN3C(=O)c4ccccc4C23c2ccccc2)cc1 (configuration not stated) -24.9%
CCCCCCn1c(SCC(C)C)nc2c1c(=O)[nH]c(=O)n2C 12.8%
Cn1c(=O)[nH]c(=O)c2c1nc(NC1CCCC1)n2Cc1ccccc1 -12.1% [at 0.0016 µM, 100% = signal doubled over neutral wells]
C=CCn1c(SCc2ccccc2)nc2c1c(=O)[nH]c(=O)n2C -13.1% [at 0.015 µM, 100% = signal doubled over neutral wells]
CN(Cc1ccccc1)c1nc2c(c(=O)[nH]c(=O)n2C)n1Cc1ccccc1 14.1% [at 11 µM, 100% = signal doubled over neutral wells]
O=C(O)C(Cc1ccc(O)cc1)N1C(=O)c2ccccc2C1=O (configuration not stated) -22% [at 0.046 µM, 100% = signal doubled over neutral wells]
CCOc1ccc2oc(C(=O)N(C)CCc3ccc(OC)c(OC)c3)c(C)c2c1 47.7%
COc1ccc(CCN(C)C(=O)Cn2c(=O)oc3ccccc32)cc1OC -16.4%
Cc1ccc(Nc2ncnc3sccc23)c(C)c1 -16% [at 0.015 µM, 100% = signal doubled over neutral wells]
CCCCc1c(-c2ccccc2OC)ncn1Cc1ccc(C)cc1 -22.3% [at 11 µM, 100% = signal doubled over neutral wells]
CCCCc1c(-c2ccccc2OC)ncn1C(C)c1ccccc1 (configuration not stated) 37.1%
COc1ccc(CCN2C(=O)CC(Cc3ccccc3)C2=O)cc1OC (configuration not stated) -9.21% [at 0.046 µM, 100% = signal doubled over neutral wells]
CCOc1cc(C2C3=C(CC(C)(C)CC3=O)Nc3n[nH]c(C)c32)ccc1O (configuration not stated) -17.9% [at 0.015 µM, 100% = signal doubled over neutral wells]
c1csc(-c2nc(NCC3CCCO3)c3ccccc3n2)c1 (configuration not stated) 39.8% [at 11 µM, 100% = signal doubled over neutral wells]
Cn1nnnc1Sc1ncnc2scc(-c3ccc(F)cc3)c12 -12.9% [at 0.42 µM, 100% = signal doubled over neutral wells]
NC1=NC[C@H](Cc2ccccc2)N1CCCCC1CCCCC1 -33.4% [at 11 µM, 100% = signal doubled over neutral wells]
COc1ccc(C[C@H]2CN3C(=NC[C@@H]3Cc3ccccc3)N2CCNC(=O)CCC2CCCCC2)cc1 62.1%
Cc1cc(NS(=O)(=O)c2ccc(NC(=O)C(C)Oc3ccccc3Cl)cc2)no1 (configuration not stated) -22.4% [at 0.015 µM, 100% = signal doubled over neutral wells]
CCOc1ccccc1CNC(c1ccccc1)c1ccccc1 -22.9% [at 11 µM, 100% = signal doubled over neutral wells]
COc1cc2ccc(C(C)=NNC(N)=S)cc2cc1OC -23.9% [at 0.135 µM, 100% = signal doubled over neutral wells]
O=C(Nc1ncn[nH]1)c1ccc(Cl)c(Cl)c1 -14.6% [at 0.135 µM, 100% = signal doubled over neutral wells]
C/C(=N\NC(=O)CO/N=C(\C)c1cccs1)c1ccc(N)cc1 -25.9%
CC(C)CCN1C(=O)CSCC1(C)C(=O)NC(C)C (configuration not stated) -10.4%
Cc1cccn2cc(CNS(=O)(=O)c3ccc4ccccc4c3)nc12 34% [at 3.8 µM, 100% = signal doubled over neutral wells]
COCCn1c(=S)[nH]c2sc3c(c2c1=O)CCCC3 -29.9% [at 11 µM, 100% = signal doubled over neutral wells]
COc1cc(CN2CCC(n3nccc3NC(=O)C3CCOC3)CC2)ccc1F (configuration not stated) -11.8%
COc1ccccc1-n1cnc2sc(C)c(C)c2c1=O 29.4% [at 11 µM, 100% = signal doubled over neutral wells]
COc1ccc(C(=O)OCC(=O)NC(=O)NC2CCCC2)cc1OC -7.36% [at 0.005 µM, 100% = signal doubled over neutral wells]
COc1ccc(C2N(c3ccccc3)C(=O)C2(F)F)cc1OC (configuration not stated) -13.7%
COc1ccc(S(=O)(=O)NC2CCCCC2)cc1C 14.2% [at 3.8 µM, 100% = signal doubled over neutral wells]
CCSc1nnc2ccc(-c3ccc(C)cc3)nn12 18.5% [at 0.015 µM, 100% = signal doubled over neutral wells]
O=C(COc1ccccc1)Nc1ccccc1C(=O)NC1CC1 -11.7% [at 0.046 µM, 100% = signal doubled over neutral wells]
O=C(CC(c1ccccc1)c1ccco1)N1CCOCC1 (configuration not stated) 18.9% [at 1.2 µM, 100% = signal doubled over neutral wells]
CC(=O)c1c(O)c2cccc3c2n(c1=O)CCC3 -22.5% [at 0.046 µM, 100% = signal doubled over neutral wells]
Cc1ccccc1S(=O)(=O)N1CC(=O)N2[C@@H](CO)[C@H](c3ccc(C#CCC4CCCC4)cc3)[C@@H]2C1 276% [at 35 µM]
CCC(=O)Nc1cc(C(C)(C)C)ccc1C(C)=O -23.6% [at 0.135 µM, 100% = signal doubled over neutral wells]
O=C(c1cccs1)N(Cc1ccccn1)Cc1ccco1 -16.4% [at 0.015 µM, 100% = signal doubled over neutral wells]
CN1CCN(c2ccc(CNC(=O)C3(C)Cc4c(-c5ccccc5)ccnc4O3)cc2)CC1 (configuration not stated) -21.2% [at 0.005 µM, 100% = signal doubled over neutral wells]
CNC(=O)c1[nH]nc2c1CCc1cc(OC)ccc1-2 -16.9% [at 0.005 µM, 100% = signal doubled over neutral wells]
COc1ccc2c(c1)CCc1cc(C(=O)O)sc1-2 -25.3% [at 0.135 µM, 100% = signal doubled over neutral wells]
Cc1cc(C)nc(NC(N)=NCCc2c[nH]c3ccccc23)n1 -23.4% [at 0.046 µM, 100% = signal doubled over neutral wells]
COC(=O)C1=C(C)N(Cc2ccc(C(F)(F)F)cc2)C(=NCC2CC2)NC1c1ccccc1 (configuration not stated) -21% [at 3.8 µM, 100% = signal doubled over neutral wells]
COc1cc(C(F)(F)F)c(C(=O)NCc2cccc(Cl)c2)cn1 -11.8%
CCN(CC)CCCN=C1N[C@@H](c2ccccc2)C(C(=O)OC)=C(C)N1CC -23.5% [at 3.8 µM, 100% = signal doubled over neutral wells]
CCCCN(Cc1nc2ccccc2c(=O)[nH]1)C(=O)c1nn(C)c(=O)c2ccccc12 -30.4% [at 0.0016 µM, 100% = signal doubled over neutral wells]
Clc1cc(NC2CCCCC2)ncn1 -22.5% [at 11 µM, 100% = signal doubled over neutral wells]
CC(C)c1cc(C(C)C)n2nc(N)nc2n1 24.3%
COCCOC(=O)C1=C(C)NC(=O)N(C(C)=O)C1c1ccc(Cl)cc1 (configuration not stated) -26.3% [at 3.8 µM, 100% = signal doubled over neutral wells]
NC1=NC(=O)C(Cc2ccc(F)cc2)S1 (configuration not stated) -13% [at 0.015 µM, 100% = signal doubled over neutral wells]
CCCNC(=O)C1(C)CCN(C(=O)c2cccc(C(F)(F)F)c2)C1 (configuration not stated) -15.8% [at 0.135 µM, 100% = signal doubled over neutral wells]
O=C(c1ccccc1F)N1CCCC(N2CCN(Cc3ccc4c(c3)OCO4)CC2)C1 (configuration not stated) -12.4% [at 0.0016 µM, 100% = signal doubled over neutral wells]
CCCCc1nnc2c(N(C)S(=O)(=O)c3ccccc3)nc3ccccc3n12 -17.8% [at 0.015 µM, 100% = signal doubled over neutral wells]
Cc1cccc(N2CCN(C(=O)c3cccn4c(=O)c5c(C)c(C)sc5nc34)CC2)c1C -13.3% [at 0.046 µM, 100% = signal doubled over neutral wells]
